PubChem BioAssay
The source made the active and inactive calls. Unless noted, the rule behind the calls is not given here.

Experiments:
[1] = HepG2 liver cancer cell viability effects, profiling panel, resazurin fluorescence, 24 h, PK04 Diversity Set (AID 1172); conditions: higher = more signal; note: test concentration not given here
[2] = basal S. cerevisiae growth modulation, no modifier, primary screen, OD600, strain BY4716, 24 h, basal condition (AID 1173); conditions: OD600, 24 h, higher = more signal, called active from +8 up or from −8 down
[3] = MM1S myeloma cell viability, profiling panel, resazurin fluorescence, basal, 24 h, PK04 Diversity Set (AID 1174); conditions: higher = more signal, called active from +8 up or from −8 down;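 note: MM1S multiple myeloma cell line; test concentration not given here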
[4] = target: Dihydroorotate dehydrogenase (quinone), mitochondrial (Plasmodium falciparum (isolate 3D7)) (UniProt Q08210); assay: PfDHODH enzyme inhibitors, primary screen, biochemical, C-terminal His tag, absorbance 600 nm (AID 1175); conditions: DCIP absorbance 600 nm, higher = more signal, called active from +8 up or from −8 down;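 note: recombinant parasite enzyme with a five histidine tag at its C terminus; test concentration not given here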
Dihydroorotate dehydrogenase (quinone), mitochondrial (Plasmodium falciparum (isolate 3D7)), sequence (Q08210 whole entry, looked up): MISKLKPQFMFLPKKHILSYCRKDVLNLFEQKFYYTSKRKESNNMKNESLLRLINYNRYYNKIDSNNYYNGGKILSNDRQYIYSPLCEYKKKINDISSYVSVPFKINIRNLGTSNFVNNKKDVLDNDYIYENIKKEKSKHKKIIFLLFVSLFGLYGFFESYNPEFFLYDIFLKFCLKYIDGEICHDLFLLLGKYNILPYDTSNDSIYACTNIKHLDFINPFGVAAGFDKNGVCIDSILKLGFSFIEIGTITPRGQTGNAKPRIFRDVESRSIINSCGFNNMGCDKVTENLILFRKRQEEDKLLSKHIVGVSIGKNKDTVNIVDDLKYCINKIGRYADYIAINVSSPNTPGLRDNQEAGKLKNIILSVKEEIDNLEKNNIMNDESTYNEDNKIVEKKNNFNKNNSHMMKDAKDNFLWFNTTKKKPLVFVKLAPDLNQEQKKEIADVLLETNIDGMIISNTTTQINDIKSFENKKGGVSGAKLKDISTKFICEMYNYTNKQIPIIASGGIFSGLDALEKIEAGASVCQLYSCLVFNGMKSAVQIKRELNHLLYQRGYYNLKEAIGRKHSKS

[5] = P. aeruginosa biofilm formation inhibitors, primary screen, strain PAO1, LB-PBS medium, absorbance 600 nm (AID 1176); note: test concentration not given here; conditions: P. aeruginosa PAO1 growth/biofilm, A600, 12 h; higher = more signal
[6] = S. cerevisiae RM11-1a growth modifiers, primary screen, strain RM11-1a, OD600, basal, 24 h (AID 1177); conditions: OD600, 24 h, higher = more signal, called active from +8 up or from −8 down;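 note: cultures grown under basal conditions with no added stressor; test concentration not given here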
[7] = E. coli acrAB mutant growth effects, primary screen, E. coli filamentation inducers, strain DRC39, OD650, 24 h (AID 1178); conditions: higher = more signal, called active from +8 up or from −8 down;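 note: growth measured as culture turbidity by optical density at 650 nm; test concentration not given here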
[8] = E. coli acrAB mutant growth effects, primary screen, E. coli filamentation inducers, strain DRC39, OD650, 48 h (AID 1179);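 note: screen aims at cell division blockers that make cells filament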; conditions: E. coli DRC39 delta-acrAB growth, higher = more signal, called active from +8 up or from −8 down
[9] = RPMI8226 myeloma cell viability, profiling panel, resazurin fluorescence, basal, 24 h, PK04 Diversity Set (AID 1180); conditions: higher = more signal;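 note: RPMI8826 multiple myeloma cell line at 5000 cells per well; test concentration not given here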
[10] = target: E3 ubiquitin-protein ligase XIAP (Homo sapiens) (UniProt P98170); assay: XIAP binders, primary screen, biophysical, small-molecule microarray, fluorescence 635 nm (AID 1181); conditions: small-molecule microarray binding, higher = more signal;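 note: score merges 667 nm emission and signal to noise over triplicate slides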
E3 ubiquitin-protein ligase XIAP (Homo sapiens), sequence (P98170 whole entry, looked up): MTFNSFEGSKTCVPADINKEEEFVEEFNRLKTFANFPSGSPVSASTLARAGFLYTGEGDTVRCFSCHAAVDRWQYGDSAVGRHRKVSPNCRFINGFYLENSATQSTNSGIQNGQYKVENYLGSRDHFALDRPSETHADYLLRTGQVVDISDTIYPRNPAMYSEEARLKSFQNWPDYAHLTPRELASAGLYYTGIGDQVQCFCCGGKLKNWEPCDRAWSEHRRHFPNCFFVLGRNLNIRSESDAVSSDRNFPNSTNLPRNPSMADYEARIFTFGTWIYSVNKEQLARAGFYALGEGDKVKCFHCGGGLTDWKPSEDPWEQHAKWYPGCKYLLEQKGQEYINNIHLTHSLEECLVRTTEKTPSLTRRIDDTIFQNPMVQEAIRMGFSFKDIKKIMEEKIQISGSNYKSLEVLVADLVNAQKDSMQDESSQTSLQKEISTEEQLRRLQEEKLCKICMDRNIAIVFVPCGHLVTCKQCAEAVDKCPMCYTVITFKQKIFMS

Structure (SMILES)	z-score [1]	z-score [2]	z-score [3]	composite z-score [4]	z-score [5]	z-score [6]	z-score [7]	z-score [8]	z-score [9]	composite z-score [10]
Cc1ccc(S[C@]2(C(=O)NC(C)C)CC(=O)N(Cc3ccccc3C(F)(F)F)[C@@H]2c2ccc(CO)cc2I)cc1	0.105	-5.85 (inactive)	-1.86 (inactive)	-1.47 (inactive)	0.27 (inactive)	-2.43 (inactive)	0.221 (inactive)	0.201 (inactive)	-2.09	-0.126
COC(=O)[C@]1(CCS(=O)(=O)c2ccccc2)N=C(c2ccc(OCCCO)cc2)O[C@@H]1c1ccccc1CN=[N+]=[N-]	-1.71	1.69 (inactive)	-4.25 (inactive)	1.09 (inactive)	1.32 (inactive)	1.91 (inactive)	0.153 (inactive)	-1.14 (inactive)	-3.68	-0.0062
O=C1O[C@@H](c2ccccc2)[C@@H](c2ccccc2)N2[C@@H](c3ccccc3OCCO)[C@]3(C(=O)Nc4ccc(C#CC5=CCCCC5)cc43)[C@@H](C(=O)NC[C@H](O)c3ccccc3)[C@H]12	-1.33	0.961 (inactive)	-7.07 (inactive)	0.578 (inactive)	0.787 (inactive)	0.979 (inactive)	-0.0029 (inactive)	-0.208 (inactive)	-5.79	-0.16
NCCCCCNC(=O)[C@@H]1C[C@@H]2C(=O)N[C@@H](CCCCN)C(=O)N2[C@@H]1c1cccc(OCCO)c1	1.03	0.198 (inactive)	1.11 (inactive)	-0.308 (inactive)	-0.105 (inactive)	-0.0041 (inactive)	0.928 (inactive)	1.22 (inactive)	1	-0.399
O=C(CS)NCCCCCCNC(=O)[C@@H]1C[C@@H]2C(=O)N3CCC[C@H]3C(=O)N2[C@@H]1c1cccc(OCCO)c1	-0.306	-0.21 (inactive)	0.832 (inactive)	-0.968 (inactive)	0.42 (inactive)	-1.5 (inactive)	0.743 (inactive)	1.65 (inactive)	0.356	0.0022
[N-]=[N+]=Nc1ccccc1[C@@H]1OC(c2ccc(OCCCO)cc2)=N[C@]1(CCS(=O)(=O)c1ccccc1)C(=O)NCCN1CCOCC1	-0.376	-1.32 (inactive)	-0.195 (inactive)	0.313 (inactive)	0.236 (inactive)	-0.309 (inactive)	0.833 (inactive)	-0.278 (inactive)	-0.659	-0.34
COc1ccc([Si](C)(C)[C@H]2[C@H](CCn3cc([C@H](O)c4ccccc4)nn3)O[C@@]3(C(=O)N(Cc4ccc(N5CCC5=O)cc4)c4ccccc43)[C@@H]2C)cc1	-0.225	0.309 (inactive)	-0.771 (inactive)	0.65 (inactive)	0.401 (inactive)	1.07 (inactive)	0.0302 (inactive)	-0.422 (inactive)	-0.0897	-0.022
C=CCC(OC(C)=O)[C@@H]1[C@@H](N(Cc2cc3ccccc3o2)C(=O)Cc2ccc(F)cc2)c2cc(OCCCO)ccc2N1C(=O)c1ccc2ccccc2n1 (stereo not given in full)	0.182	-0.44 (inactive)	0.74 (inactive)	-0.235 (inactive)	0.243 (inactive)	-0.176 (inactive)	0.106 (inactive)	0.155 (inactive)	0.708	-0.217
CC=CC(O)C1C=CC2C(=O)N(C)C(=O)C2N1Nc1ccc([N+](=O)[O-])cc1[N+](=O)[O-] (stereo not given)	-1.12	0.554 (inactive)	-0.831 (inactive)	0.295 (inactive)	0.599 (inactive)	0.658 (inactive)	-0.476 (inactive)	-0.618 (inactive)	-0.606	-0.247
O=C1OCC=C[C@H]2OC34C=CCN(c5ccc(Cl)cc5)C(=O)[C@H]3N(CCCCCO)C(=O)[C@@H]4[C@@H]12 (stereo not given in full)	-0.46	-1.1 (inactive)	-0.338 (inactive)	0.193 (inactive)	-0.0963 (inactive)	0.119 (inactive)	0.602 (inactive)	0.182 (inactive)	0.0508	0.287
NC(=O)N1C(=O)C2C(C1=O)C1C=C(c3ccc(CO)cc3)C2C(C2CC2)N1Cc1sc2ccccc2c1Cl (stereo not given)	-0.131	-2.55 (inactive)	-1.06 (inactive)	-2.67 (inactive)	-0.836 (inactive)	-0.484 (inactive)	0.927 (inactive)	0.112 (inactive)	-1.23	-0.117
O=C1C2C=CC(C(O)c3cc(C(F)(F)F)cc(C(F)(F)F)c3)N(Nc3ccc([N+](=O)[O-])cc3)C2C(=O)N1c1ccccc1 (stereo not given)	-0.566	0.55 (inactive)	-0.683 (inactive)	0.665 (inactive)	1.07 (inactive)	0.565 (inactive)	-2.26 (inactive)	-1.25 (inactive)	-2.18	0.29
CCCC[C@@H]1C[C@H]1[C@@H](NC(=O)c1cccnc1)c1ccc(-c2ccccc2)cc1	1.6	-3.34 (inactive)	1.1 (inactive)	-0.106 (inactive)	-0.0982 (inactive)	-0.402 (inactive)	-0.88 (inactive)	-0.762 (inactive)	2.9	0.0302
CON(C)C(=O)C=C1C[C@@H](c2cccc(Cl)c2)O[C@@H](c2cccc(Cl)c2)O1	0.485	-0.283 (inactive)	0.0896 (inactive)	-0.558 (inactive)	-0.184 (inactive)	1.21 (inactive)	-0.471 (inactive)	0.134 (inactive)	0.515	-0.0827
CC(C)OC(=O)CC(=O)CC(O)c1cccc(C#N)c1 (stereo not given)	0.532	-0.167 (inactive)	0.343 (inactive)	-1.29 (inactive)	0.533 (inactive)	-0.828 (inactive)	0.283 (inactive)	1.93 (inactive)	-0.0069	-0.267
COCCOC(=O)N1C(=O)[C@@]2(c3cc(C#CC4(O)CCCCCC4)ccc31)[C@H](C(N)=O)[C@H]1C(=O)O[C@H](c3ccccc3)[C@H](c3ccccc3)N1[C@@H]2c1ccccc1OCCO	-1.85	0.707 (inactive)	-7.01 (inactive)	1.34 (inactive)	1.68 (inactive)	2.26 (inactive)	-0.735 (inactive)	-0.719 (inactive)	-6.48	-0.229
COc1cc2c(cc1OC)CN(C(=O)[C@H]1[C@@H]3C(=O)O[C@@H](c4ccccc4)[C@@H](c4ccccc4)N3[C@@H](c3ccc(OCCO)cc3)[C@]13C(=O)Nc1ccc(C#CC4(O)CCCCCC4)cc13)CC2	0.0686	1.19 (inactive)	0.122 (inactive)	-0.143 (inactive)	2.91 (inactive)	3.28 (inactive)	0.457 (inactive)	1.25 (inactive)	0.378	-0.0011
COC(=O)[C@@]1(Cc2ccc(F)cc2)[C@H]2c3cc(C(=O)N4CCCC4)n(CCF)c3C[C@H]2CN1C(=O)c1ccccc1	-0.282	-0.273 (inactive)	-0.547 (inactive)	-0.41 (inactive)	0.84 (inactive)	0.24 (inactive)	-0.239 (inactive)	-0.311 (inactive)	-0.185	-0.233
CCOC(=O)C[C@H]1[C@H](OC(=O)c2ccc(-c3ccccc3)cc2)[C@@H](NC(=O)C2CCCCC2)c2cc(OCCCO)ccc2N1C(=O)c1ccccc1	-0.755	1.44 (inactive)	-0.464 (inactive)	0.141 (inactive)	0.656 (inactive)	0.925 (inactive)	-0.406 (inactive)	-0.566 (inactive)	-0.95	0.0623
CC(C)C(=C=CC[C@@H](O)c1ccccc1OCCO)C[C@@H](O)COCc1ccccc1	0.669	-15.5 (active)	0.304 (inactive)	-5.41 (inactive)	0.354 (inactive)	-4.06 (inactive)	2.28 (inactive)	1.51 (inactive)	0.424	0.109
CN1C2C=C(CCCO)C(C3C(=O)N(C(N)=O)C(=O)C32)C1c1cccs1 (stereo not given)	-1	0.53 (inactive)	-0.135 (inactive)	0.837 (inactive)	-0.329 (inactive)	1.37 (inactive)	-0.967 (inactive)	-0.837 (inactive)	-0.69	3.82
